Screening data: PubChem, National Center for Advancing Translational Sciences (NCATS)
HP1b binding inh = blocks HP1-beta chromodomain binding to methylated histone tails. P83916. AlphaScreen HP1-beta / biotin-H3K9me3 peptide binding. Potency, µM (series often up to 114 µM), for the others: at the top dose activity change, negative = inhibition, hits mostly inhibitors. 390,000 compounds, 0.56% hits; further: nearly all actives have a fitted effect of over 70% in size
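Compound inhibition of the preformed complex between 50 nM HP1-beta and 50 nM biotinylated H3K9me3 peptide was read by AlphaScreen. Buffer was PBS pH 7.4 with 0.01% Tween-20. Incubations ran 30 min at room temperature, with 10 ug/mL donor/acceptor beads.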
BAZ2B inh = BAZ2B (human) inhibition. AlphaScreen BAZ2B-H3K14Ac peptide displacement. 360,000 compounds, 4.4% hits. Q9UIF8. Potency, µM (highest dose often 114 µM), for inactives: at the highest dose activity change, negative = inhibition, usual class: inhibitors; further: on the % scale 0 is the no-effect control and ±100 the full control effect; nearly all actives have a fitted effect of over 60% in size
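AlphaScreen luminescence quantifies BAZ2B engagement of H3K14Ac peptide; the protein and biotinylated peptide are both at 50 nM final, buffer PBS pH 7.4 with 0.01% Tween-20, all steps at room temperature.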
Sfp inh = blocks B. subtilis Sfp PPTase activity | Biochemical Sfp PPTase activity, qHTS | 310,000 compounds, 3.5% hits | Potency, µM, inactives show largest response in the series, negative = inhibition, usual class: inhibitors;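 further: the enzyme is Sfp with the accession as filed and its product quenches rhodamine fluorescence; 0% = enzyme reaction without inhibitor and -100% = no enzyme wells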
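Reaction rates are the 30-min fluorescence difference (ex 525, em 598 nm) in wells containing 15 nM Sfp, 5 uM rhodamine-CoA and 12.5 uM BHQ-2-YbbR at pH 7.6 with 10 mM MgCl2.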
L3MBTL1 inh = L3MBTL1 (human) inhibition; Q9Y468; AlphaScreen L3MBTL1–H3K9me1 peptide binding; Potency, µM (series often up to 57.1 µM), for inactives: at the top dose activity, negative = inhibition, most hits filed as inhibitors; 230,000 compounds, 0.66% hits; further: on the % scale 0 is the no-effect control and ±100 the full control effect; nearly all actives have a fitted effect of over 60% in size
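AlphaScreen proximity signal between nickel-chelate acceptor and streptavidin donor beads (final 10 ug/mL) reports binding of 50 nM L3MBTL1 to 75 nM biotin-H3 K9me1 peptide; complex incubated with compounds 30 min at room temperature; cefsulodin titration as control.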
JMJD2A Tudor inh = inhibitors of human JMJD2A Tudor domain. 390,000 compounds, 4.4% hits. Potency, µM (doses to about 114 µM), inactives show at the highest dose activity change, negative = inhibition, usual class: inhibitors. AID 504339. AlphaScreen JMJD2A-Tudor / H3K4me3 peptide binding. O75164; further: on the % scale 0 is the no-effect control and ±100 the full control effect; nearly all actives have a fitted effect of over 50% in size
G9a block = inhibitors of human histone lysine methyltransferase G9a | Q96KQ7 | 350,000 compounds, 8.8% hits | AID 504332 | G9a H3K9 monomethylation, AlphaScreen, 2 h | Potency, µM (highest dose often 102 µM), inactives show top-dose activity, negative = inhibition, hits mostly inhibitors; further: on the % scale 0 is the no-effect control and ±100 the full control effect; nearly all actives have a fitted effect of over 75% in size
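Using a bead-based AlphaScreen, monomethylated H3K9 product from 2 h room-temperature reactions (G9a 20 nM, peptide 500 nM, SAM 20 uM) was detected with 0.5 ug/mL rabbit anti-H3K9me1 antibody.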
* = called active by the depositor; ? = inconclusive; · = not tested or not shown; [ ] = another dose, or the depositor's remark. Shown are actives, neighbours in structure and some others; about 12% of the full set was active somewhere. The call rests on the fitted dose curve; in most records, active means well fitted curve in the direction sought with a large enough effect; inconclusive means small, poorly fitted or top-dose-only effect, or another doubt; inactive means no such curve, though single readings can be large; an effect the other way counts as inactive or inconclusive. Potency means the concentration at half of the fitted maximal effect.

SMILES | HP1b binding inh | BAZ2B inh | Sfp inh | L3MBTL1 inh | JMJD2A Tudor inh | G9a block
COc1ccc(CCNC(=O)CSc2nc(=O)[nH]c3c2CCC3)cc1OC | -2% | -5% | · | 6% | -15% | 11%
COc1ccc(/C=C/C(=O)NC(=S)NNC(=O)c2ccco2)cc1 | 23% | 9% | 21% | 132% | -11% | 13µM*
Cc1nc2ccccn2c1-c1csc(NCc2ccco2)n1 | 2% | 50µM* | ? | -14%[11.4 µM] | -34%[57.1 µM] | 8.9µM*
CCC(=O)c1ccc(OCCn2cncn2)cc1 | 58% | 0% | 10% | -5%[11.4 µM] | -8% | 7%[12.7 µM]
CCOc1ccc(S(=O)(=O)N2CCCC(C(=O)N3CCN(c4ccccc4)CC3)C2)cc1 (stereo unspecified) | 20% | -29% | 21% | · | -30% | 2%
COc1ccc([C@]2(C(C)C)ON(c3ccccc3C(F)(F)F)C2=O)cc1 | 108% | 81% | · | 29% | 75% | 7%[0.501 µM]
Cc1cc(C)c2[nH]c(=O)c(C(c3nnnn3Cc3ccc4c(c3)OCO4)N3CCCCC3)cc2c1 (stereo unspecified) | 13% | -8% | -10% | · | -20% | ?
CC(C)(C)c1ccc(S(=O)(=O)/C=C/C#N)cc1 | · | · | · | · | · | 0.95µM*
O=C(Nc1ccc2ccccc2c1)N1CCCN(CCOc2ccccc2)CC1 | 30% | -4% | 8% | 0% | -19% | 3%
CN(C)Cc1nc2c([nH]1)c(=O)n(C)c(=O)n2C | 24% | -4% | 56µM* | 4% | 3.5µM* | ?
CC(C)=CCc1c(O)cc2c(=O)c3ccc(O)cc3oc2c1O | 0% | · | · | · | ? | ·
Cc1ccc2nc(CSc3nnc(-c4ccco4)o3)cc(=O)n2c1 | 26% | 56µM* | -26% | -19% | -31% | ?
Oc1ccc(C=NNC(=S)Nc2cccnc2)nc1 | 19% | · | · | · | 10µM* | ·
Cc1cccc(-c2nsc(SCC(=O)NCc3ccco3)n2)c1 | -14% | -9% | ? | -3% | -22% | 32µM*
COc1cc2c(cc1NC(=O)c1ccc3c(c1)OCO3)oc1ccccc12 | 42% | 15% | -11% | · | -10% | 15%[59 µM]
CCN(CC)c1ccc(NC(=O)CNCc2ccccc2Cl)c(C)c1 | 25µM* | 18µM* | -22% | · | 10µM* | 35µM*
CN1CCN(C(=S)NC(=O)c2ccco2)CC1 | 4% | ? | 56µM* | -3% | 16µM* | 50µM*
CC(C)NC(=O)N1CC[C@@]2(CCCN(C(=O)c3cc(C(F)(F)F)cc(C(F)(F)F)c3)C2)C1 | · | · | 17% | · | · | -4%[12.7 µM]
CCCc1cc(-c2[nH]ncc2-c2ccc(C(=O)OCC)o2)c(O)cc1O | ? | ? | 12% | -30% | ? | -10%[59 µM]
O=C(OCc1nnc(-c2ccccc2)o1)C1CCN(C(=O)c2ccc(Cl)cc2)CC1 | 44% | 3% | · | -10% | -7% | ?
Cc1oc(-c2ccc(Cl)cc2)cc1C(=O)NC1CCN(Cc2ccccc2)CC1 | 0% | -13% | -5% | -2% | -18% | -30%
O=C(COC(=O)c1c2c(nc3ccccc13)CCN(Cc1ccccc1)C2)Nc1c(F)cccc1F | 6% | -39% | -12% | -9% | ? | 15%[59 µM]
Cc1ccc(Nc2nc(C)cc(C)n2)c(C(=O)O)c1 | -9% | 0% | · | · | 0% | 8.9µM*
Cc1noc(C)c1-c1ccc2ncnc(NCc3cccn3C)c2c1 | · | · | -10% | · | -31% | ·
CC(C)(C)Nc1scc(-c2ccccc2)[n+]1-c1ccccc1 | -16% | 50µM* | -4% | · | -33% | 45µM*
SMILES | HP1b binding inh | BAZ2B inh | Sfp inh | L3MBTL1 inh | JMJD2A Tudor inh | G9a block
CCOc1ccc(N(C(=O)c2ccccc2F)S(=O)(=O)c2ccc3c(c2)n(C)c(=O)n3C)cc1 | 28% | -5% | · | · | -13% | -1%[59 µM]
CCN1CCN(CC(O)COC(C)C)CC1 (stereo unspecified) | -4% | 0% | -6% | -2% | -14% | 50µM*
COc1cc(CNn2cn[nH]c2=S)cc(Br)c1OCc1ccccc1F | 21% | ? | -16% | 2%[11.4 µM] | ? | 10µM*
Cc1cc(C)nc(-n2nc(C)cc2NC(=O)c2cccc(S(=O)(=O)N3CCCCC3)c2)n1 | · | -3% | 4% | -3% | · | 8.9µM*
CCNC(=O)CC1C(=O)N(c2ccccc2)C(=O)N1Cc1ccc(F)cc1 (stereo unspecified) | 25% | -3% | · | · | -15% | -1%[59 µM]
Cc1ccc(Nc2nc(NCCO)c3ccccc3n2)cc1C | 39% | -34% | 79µM* | -1% | -36% | 79µM*
CCN(C[C@H]1N[C@@](C)(C(=O)OC)[C@H]2C(=O)N(C)C(=O)[C@@H]12)C(=O)Nc1ccc(OC)cc1 | 14% | · | · | 8% | -23% | ·
CCCCCc1cc(=O)oc2c(C(CCN3CCCCC3)c3cc(OC)c(OC)c(OC)c3)c(OC)cc(OC)c12 (stereo unspecified) | 4% | -22% | 79µM* | · | ? | -13%[59 µM]
COc1ccc(Nc2c(-c3ccc(C)o3)nc3cc(C)ccn23)cc1 | -14% | ? | · | · | ? | 16µM*
Cn1cnnc1SC1CCCCC1NS(=O)(=O)c1ccc(Cl)cc1 (stereo unspecified) | 22% | ? | 10% | 5% | -9% | 13µM*
O=C(Nc1nc2ccccc2c(=O)s1)c1ccco1 | 19% | -29% | ? | · | -15% | 71µM*
CC[C@H](C)[C@H](N)C(=O)N[C@@H](CCCNC(=N)N)C(=O)N[C@@H](CCC(N)=O)C(=O)NCC(=O)N1CCC[C@H]1C(=O)N[C@@H](CCCCN)C(=O)N[C@@H](CCC(=O)O)C(=O)N1CCC[C@H]1C(=O)N[C@@H](Cc1ccccc1)C(=O)N[C@@H](CCCNC(=N)N)C(=O)N[C@@H](CC(=O)O)C(=O)N[C@@H](Cc1ccc(O)cc1)C(=O)N[C@H](C(=O)N[C@@H](CC(=O)O)C(=O)N[C@@H](CCCNC(=N)N)C(=O)N[C@@H](Cc1ccccc1)C(=O)N[C@@H](Cc1ccc(O)cc1)C(=O)N[C@@H](CCCCN)C(=O)N[C@H](C(=O)N[C@@H](CC(C)C)C(=O)O)[C@@H](C)O)C(C)C | · | · | -1% | · | · | ·
OCCCc1n[nH]c(=S)n1-c1ccccc1 | 40% | -28% | -1% | -8% | 1% | ?
COc1ccc(Cl)cc1NCCC(O)c1ccc(F)cc1 (stereo unspecified) | -1% | ? | 1% | · | ? | 35µM*
COc1cccc(C(=O)NCc2ccc3c(c2)OCO3)c1OC | 7% | -17% | 1% | -3% | -5% | 0%
Cc1nnc(SCC(=O)NCc2ccc3c(c2)OCO3)[nH]c1=O | 24% | -32% | ? | 2% | -17% | 50µM*
CC(OC(=O)c1cccnc1SCc1cc(=O)n2ccccc2n1)c1ccccn1 (stereo unspecified) | 19% | -33% | 13% | · | -4% | 50µM*
COc1ccc(CN2C(=O)c3cccnc3C2=O)cc1S(=O)(=O)NCc1ccccc1 | 20% | ? | 23% | · | -20% | ·
